In PubChem BioAssay (NCATS):
Several values for one entry are separate records, joined by “and”; a condition that tells them apart may be missing. Identical values can stand only once. Results filed as inconclusive are left out.

Assay: qHTS Assay for Lipid Storage Modulators (AID 1519)
Conditions: Drosophila S3 cells, BODIPY lipid droplet/cell ratio, laser cytometry; measured here: lipid channel max response; cells loaded with oleic acid
Method in brief: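 Cells seeded at 5,000 per well were treated with compounds over a concentration series and loaded with oleic acid (400 uM, as added). Lipid droplet fluorescence (488 nm excitation, 500-530 nm channel) was read by laser-scanning cytometry and normalized to 20 uM Triacsin C.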
With `CCCCOc1cc(C(=O)NCCN(CC)CC)c2ccccc2n1` the max response was -8.39% and 23.8%.
In the case of `CC(=O)Nc1c(I)cc(I)c(C(=O)O)c1I`, the max response is reported as 12.7%.
With `CN(C(=O)CN(CCO)CC(=O)N(C)C(C)(C)Cc1ccccc1)C(C)(C)Cc1ccccc1` the max response was -21.3% and 13.9%.
For `Cc1ccc(C(=O)C(C)CN2CCCCC2)cc1` (configuration not stated), the max response was 11.2%.
In the case of `COc1ccc(CCN2CCC(Nc3nc4ccccc4n3Cc3ccc(F)cc3)CC2)cc1`, the max response is reported as -24.1% and 21%.
In the case of `CCN(CC)C(=O)N1CCN(C)CC1`, the max response is reported as 2.25% and 24.5%.
With `C/C=C(/C(=C/C)c1ccc(O)cc1)c1ccc(O)cc1` the max response was 27.9%.
For `OC(CCN1CCCCC1)(c1ccccc1)c1ccccc1`, the max response was -4.61% and 14.1%.
For `CCOC(=O)n1ccn(C)c1=S`, the max response was -8.09% and 22%.
With `CC(=O)c1ccc2c(c1)N(CCCN1CCC(CCO)CC1)c1ccccc1S2` the max response was -2.93%.
For `CN1CCN(CCCN2c3ccccc3Sc3ccc(S(=O)(=O)N(C)C)cc32)CC1`, the max response was -5.35%.
For `CC(C)NC[C@@H](O)COc1cccc2ccccc12`, the max response was -1.83% [middle of 4 runs].
With `CCCCC1=NC2(CCCC2)C(=O)N1Cc1ccc(-c2ccccc2-c2nn[nH]n2)cc1` the max response was 9.2%.
Molecule `COc1ccc(OC)c(C(O)CNC(=O)CN)c1` (configuration not stated) has a max response of 23.2%.
Molecule `c1ccc(-c2ccc(C(c3ccccc3)n3ccnc3)cc2)cc1` (configuration not stated) has a max response of 27.7%.
With `CN(C)CC/C=C1\c2ccccc2Sc2ccc(Cl)cc21` the max response was -14.2% and 16.4%.
For `CN1CCN(C(c2ccccc2)c2ccccc2)CC1`, the max response was -3.01% and 29.7%.
`CCCCc1nc(Cl)c(CO)n1Cc1ccc(-c2ccccc2-c2nn[nH]n2)cc1` showed a max response of 25.7%.
For `Cc1cc(=O)n(-c2ccccc2)n1C`, the max response was 1.09% and 14.3%.
With `CC(C)(Oc1ccc(Cl)cc1)C(=O)O` the max response was -1.85%.
Work on `CN=C(NC#N)NCCSCc1csc(N=C(N)N)n1` yielded a max response of -3.26%.
`CCOc1ccc(Cc2nccc3cc(OCC)c(OCC)cc23)cc1OCC` gave a max response of -26.4%.
For `C[N+]1(CCCCC[N+]2(C)CCCC2)CCCC1`, the max response was -15.5% and 11.1% and -3.95%.
In the case of `O=C1c2ccccc2C(=O)C1c1ccccc1`, the max response is reported as -14% and 33.1%.
With `Oc1c(I)cc(Cl)c2cccnc12` the max response was -24.9% and -6.72%.
With `CC(C)(C(=O)c1cccnc1)c1cccnc1` the max response was -17.9%.
`O=C(OCC(O)CO)c1ccccc1Nc1ccnc2cc(Cl)ccc12` (configuration not stated) showed a max response of 7.83%.
In the case of `CCN(CCCc1ccccc1)CCCc1ccccc1`, the max response is reported as -0.884% and 21.1%.
For `CNCCC=C1c2ccccc2CCc2ccccc21`, the max response was -6.43% and 39.3%.
For `Nc1nc2ncc(CNc3ccc(C(=O)N[C@@H](CCC(=O)O)C(=O)O)cc3)nc2c(=O)[nH]1`, the max response was -8.4% and 15.7%.
Molecule `CCN(CC)CCOC(=O)C(c1ccccc1)C1CCCCC1` (configuration not stated) has a max response of 13.6%.
For `C=C(CC)C(=O)c1ccc(OCC(=O)O)c(Cl)c1Cl`, the max response was -2.15% and 13.8%.
